# Results from PubChem BioAssay (EPA / NIEHS).
# Several values for one entry are separate records, joined by “and”; a condition that tells them apart may be missing. Equal values may be shown once. Some compounds were tested as several samples or in several runs, with calls that do not always agree. Activity calls are given as the source filed them. Rule for the calls: active = hit-call score of the fitted dose curve at least 0.9, where 1 is the maximum; inactive = score below 0.9.
# Read-out: Monocyte Chemoattractant Protein-1 (MCP1), CCL2 (gene 6347)
# Test: BSK_IMphg_MCP1: BioMAP Diversity Plus: IMphg Assay for Monocyte Chemoattractant Protein-1 (MCP1) Biomarker Activity (AID 2284253)
# Details: primary human endothelial cells with macrophages
# Description: BSK_IMphg is a cell-based, multiplexed-readout assay that uses venular endothelial cells and macrophages, a human vascular primary cell, with measurements taken at 24 hours after chemical dosing in a microplate: 96-well plate.BSK_IMphg_MCP1 is an assay component measured in the BSK_IMphg assay. It measures MCP-1 antibody related to regulation of gene expression using ELISA technology.Data from the assay component BSK_IMphg_MCP1 was analyzed at the endpoint, BSK_IMphg_MCP1, in the positive analysis fitting direction relative to DMSO as the negative control and baseline of activity. Using a type of binding reporter, gain or loss-of-signal activity can be used to understand protein changes. To generalize the intended target to other relatable targets, this assay endpoint is annotated to the 'cytokine' intended target family, where the subfamily is 'chemotactic factor'.
# The levels of cell surface (or secreted, indicated by the prefix "s") biomarker endpoints were measured by ELISA. Overt cytotoxicity to cells in confluent adherent cultures (all systems other than the BT system) was assessed by measuring total protein levels using sulforhodamine B (SRB) staining in parallel cultures at the time of biomarker measurements, indicated as SRB endpoints. For proliferation assays for adherent cell types, individual cell types are cultured at sub-confluence and relative cell numbers quantified by SRB staining at time points optimized for each system (48 h: 3C and CASM3C systems; 72 h: BT and HDF3CGF systems; 96 h: SAg system). SRB was performed by staining cells with 0.1% SRB after fixation with 10% TCA and reading wells at 560 nm.Viability and proliferation of PBMC (T cells) was quantified by Alamar Blue reduction for the SAg and BT systems. For PBMC viability (referred to as PBMC Cytotoxicity within the assay endpoint names), cells were plated (75,000/well in a 96-well plate) and then chemical samples added for 1 h before addition of activators, SEB and TSST-1 (20 ng/mL final concentration each). Cells were incubated for 90 h. Then, Alamar Blue (20 uL/well) (Invitrogen, Cat DAL1100) was added for 6 h, and the plates were read with a fluorescence microplate reader at 546/580 nm (excitation/emission). For PBMC proliferation, cells were plated and activated as above but incubated for only 16 h prior to addition of Alamar Blue. Plates were read after 6 h.
SMILES,AC50,outcome
NS(=O)(=O)C(F)(F)C(F)(F)C(F)(F)C(F)(F)C(F)(F)C(F)(F)F,22.3 µM (active),inactive
O=S(=O)(O)CCC(F)(F)C(F)(F)C(F)(F)C(F)(F)C(F)(F)C(F)(F)C(F)(F)C(F)(F)F,–,inactive
C=C(C)C(=O)OCC(F)(F)C(F)(F)C(F)(F)C(F)F,–,inactive
O=C(Cl)C(F)(F)C(F)(F)C(F)(F)C(F)(F)C(F)(F)C(F)(F)C(F)(F)F,52.9 µM (active),inactive
NC(=O)C(F)(F)C(F)(F)C(F)(F)C(F)(F)C(N)=O,–,inactive
O=C(O)C(F)(F)C(F)(F)C(F)(F)C(=O)O,–,inactive
O=C(O)C(F)(F)C(F)(F)C(F)(F)C(F)(F)C(F)(F)C(F)(F)C(F)F,–,inactive
NC(=O)C(F)(F)C(F)(F)C(F)(F)C(F)F,–,inactive
NC(=O)C(F)(F)C(F)(F)C(F)(F)F,–,inactive
O=C(O)C(F)(F)OC(F)(F)C(F)(F)OC(F)(F)C(F)(F)OC(F)(F)F,–,inactive
NCC(F)(F)C(F)(F)C(F)(F)C(F)(F)C(F)(F)C(F)(F)C(F)(F)C(F)(F)F,–,inactive
CCN(CCO)S(=O)(=O)C(F)(F)C(F)(F)C(F)(F)C(F)(F)C(F)(F)C(F)(F)C(F)(F)C(F)(F)F,–,inactive
FC(F)(F)C(F)(F)C(F)(F)C(F)(F)C(F)(F)C(F)(F)C(F)(F)CCI,–,inactive
O=C(O)CCC(F)(F)C(F)(F)C(F)(F)C(F)(F)C(F)(F)C(F)(F)C(F)(F)F,–,inactive
OCC(O)CC(F)(F)C(F)(F)C(F)(F)C(F)(F)F (stereo not given),–,inactive
CCOC(=O)CC(=O)C(F)(F)C(F)(F)F,–,inactive
CO[Si](C)(CCC(F)(F)C(F)(F)C(F)(F)C(F)(F)C(F)(F)C(F)(F)F)OC,–,inactive
NC(=O)C(F)(F)C(F)(F)C(F)(F)C(F)(F)C(F)(F)C(F)(F)C(F)(F)F,–,inactive
O=C(O)C(F)(F)C(F)(F)C(F)(F)OC(F)(C(F)(F)F)C(F)(F)F,–,inactive

SMILES,AC50,outcome
O=S(=O)(O)CCC(F)(F)C(F)(F)C(F)(F)C(F)(F)F,–,inactive
OCCCCC(F)(F)C(F)(F)C(F)(F)C(F)(F)F,–,inactive
OCC(F)(F)C(F)(F)C(F)(F)CO,–,inactive
O=S(=O)(OCC(F)(F)F)C(F)(F)C(F)(F)C(F)(F)C(F)(F)F,–,inactive
C=CC(=O)OCC(F)(F)C(F)(F)C(F)(F)C(F)(F)C(F)(F)C(F)(F)C(F)(F)C(F)F,–,inactive
CNS(=O)(=O)C(F)(F)C(F)(F)C(F)(F)C(F)(F)C(F)(F)C(F)(F)C(F)(F)C(F)(F)F,–,inactive
COC(F)(C(F)F)C(F)(F)F (stereo not given),–,inactive
CN(C(=O)C(F)(F)C(F)(F)C(F)(F)F)[Si](C)(C)C,–,inactive
O=C(Cl)C(F)(F)C(F)(F)C(F)(F)C(F)(F)C(F)(F)C(F)(F)F,–,inactive
C[Si](Cl)(Cl)CCC(F)(F)C(F)(F)C(F)(F)C(F)(F)C(F)(F)C(F)(F)F,–,inactive
NC(O)(C(F)(F)F)C(F)(F)F,–,inactive
OCCCC(F)(F)C(F)(F)C(F)(F)C(F)(F)C(F)(F)C(F)(F)C(F)(F)C(F)(F)F,18.5 µM (active) and 21.1 µM (active),–
OCC(O)CC(F)(F)C(F)(F)C(F)(F)C(F)(F)C(F)(F)C(F)(F)C(F)(F)C(F)(F)F (stereo not given),–,inactive
O=C(O)CCC(F)(F)C(F)(F)C(F)(F)F,–,inactive
OCC(F)(F)C(F)(F)C(F)(F)C(F)(F)C(F)(F)C(F)(F)C(F)(F)C(F)(F)CO,50.4 µM (active) and 51.3 µM (active),–
O=S(=O)(Cl)C(F)(F)C(F)(F)C(F)(F)C(F)(F)C(F)(F)C(F)(F)C(F)(F)C(F)(F)F,–,inactive
OCC(F)(F)C(F)(F)C(F)(F)C(F)(F)C(F)(F)C(F)(F)CO,–,inactive
O=C(O)C(F)(F)C(F)(F)C(F)(F)OC(F)(F)F,–,inactive
C=CC(=O)OCCC(F)(F)C(F)(F)C(F)(F)C(F)(F)F,–,inactive
